Laboratory results from PubChem BioAssay (NCI).
Compounds without any hit were thinned out: in the full panel of roughly 79,000, 15% have a hit. Active and inactive are the calls of the source. Cut-off read from the data, not from the text of the source: active = growth inhibition above about 70%; inactive = the rest.

What was measured:
[1] = NCI Yeast Anticancer Drug Screen. Data for the rad52 strain (AID 147);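 note: 0% = growth of vehicle-treated control cultures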; details: S. cerevisiae rad52 mutant growth inhibition, stronger effect = higher value
Outline: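 Genetically altered yeast (DNA damage repair defect) treated with compound; inhibition calculated relative to vehicle.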

[2] = NCI Yeast Anticancer Drug Screen. Data for the wt1 strain (AID 149);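 note: 0% = growth of vehicle-treated wt1 cultures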; details: S. cerevisiae wt1 strain (SPY 50644) growth inhibition, stronger effect = higher value
Outline: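 Compounds are added to wt1 yeast cultures. Growth is then measured. Inhibition is expressed relative to vehicle-treated controls.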

[3] = NCI Yeast Anticancer Drug Screen. Data for the rad50EPP+ strain (AID 151);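 note: 0% = growth of vehicle-treated control cultures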; details: S. cerevisiae rad50 mutant strain, stronger effect = higher value
Outline: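 Strain rad50EPP+; compound exposure; % growth inhibition vs vehicle.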

[4] = NCI Yeast Anticancer Drug Screen. Data for the mgt1 strain (AID 153); details: S. cerevisiae mgt1 mutant growth inhibition, stronger effect = higher value
Outline: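 Read-out: yeast growth inhibition vs vehicle control. Strain mgt1, drawn from a panel altered in DNA damage repair or cell cycle control.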

[5] = NCI Yeast Anticancer Drug Screen. Data for the rad50 strain (AID 155);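 note: 0% = growth of vehicle-only cultures of the same strain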; details: S. cerevisiae rad50 strain growth inhibition, stronger effect = higher value
Outline: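 Inhibition values express reduced yeast growth in compound-treated cultures relative to vehicle-treated controls.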

[6] = NCI Yeast Anticancer Drug Screen. Data for the mec2-1 strain (AID 157); details: S. cerevisiae mec2-1 strain, stronger effect = higher value
Outline: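 Cells of the genetically defined mec2-1 yeast strain are incubated with test compound. Inhibition of growth is calculated against vehicle-treated controls.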

[7] = NCI Yeast Anticancer Drug Screen. Data for the rad14 strain (AID 159);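 note: 0% = growth of vehicle-treated control cultures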; details: S. cerevisiae rad14 strain growth inhibition, stronger effect = higher value
Outline: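 A mutant yeast strain defective in DNA damage repair is treated with compound; inhibition of its growth is scored against untreated, vehicle-exposed cultures.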

[8] = NCI Yeast Anticancer Drug Screen. Data for the sgs1 mgt1 strain (AID 161);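 note: 0% = growth of cultures given vehicle only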; details: S. cerevisiae sgs1 mgt1 strain, stronger effect = higher value
Outline: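 Inhibition of yeast growth, normalised to vehicle-treated controls, is reported for a strain bearing genetic alterations in DNA damage repair.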

[9] = NCI Yeast Anticancer Drug Screen. Data for the CLN2oe strain (AID 163);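 note: 0% = growth of vehicle-only control cultures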; details: S. cerevisiae CLN2oe strain, stronger effect = higher value
Outline: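 Strain altered in cell-cycle control, incubated with compound; growth compared to solvent-treated controls.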

[10] = NCI Yeast Anticancer Drug Screen. Data for the cln2 rad14 strain (AID 165);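 note: 0% = growth equal to vehicle treated cultures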; details: S. cerevisiae cln2 rad14 strain, stronger effect = higher value
Outline: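 The screen exposed genetically defined yeast (cln2 rad14) to test compounds and scored growth inhibition relative to vehicle-treated controls.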

[11] = NCI Yeast Anticancer Drug Screen. Data for the bub3 strain (AID 167); details: S. cerevisiae bub3 mutant strain, stronger effect = higher value
Outline: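 Steps: expose the mutant yeast strain to compound; grow alongside vehicle-treated cultures; measure growth; express inhibition against the vehicle cultures.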

[12] = NCI Yeast Anticancer Drug Screen. Data for the wt2 strain (AID 169);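 note: 0% = growth of vehicle-treated yeast cultures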; details: S. cerevisiae wt2 strain growth inhibition, stronger effect = higher value
Outline: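 Steps: yeast strain treated with compound; growth recorded; inhibition calculated relative to cultures given vehicle alone.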

[13] = NCI Yeast Anticancer Drug Screen. Data for the mlh1 strain (AID 171);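 note: 0% = growth of vehicle-treated control cultures of the same strain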; details: S. cerevisiae mlh1 strain growth inhibition, stronger effect = higher value
Outline: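 Yeast screen: mutant strain plus compound, growth scored against vehicle control wells.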

[14] = NCI Yeast Anticancer Drug Screen. Data for the sgs1 strain (AID 173);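 note: 0% = growth of vehicle-only control cultures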; details: S. cerevisiae sgs1 mutant, stronger effect = higher value
Outline: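 Inhibition of yeast growth served as the measure. The mutant strain was treated with each compound, and growth was normalised to cultures receiving vehicle alone.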

[15] = NCI Yeast Anticancer Drug Screen. Data for the mlh1 rad18 strain (AID 175); details: S. cerevisiae mlh1 rad18 strain growth inhibition, stronger effect = higher value
Outline: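 Compound-treated yeast growth, normalised to vehicle controls. Strain bears defined DNA repair mutations.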

[16] = NCI Yeast Anticancer Drug Screen. Data for the rad18 strain (AID 177); details: S. cerevisiae rad18 mutant growth inhibition, stronger effect = higher value
Outline: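 Inhibition values reflect reduced yeast growth compared with vehicle-treated controls, using a strain engineered with a DNA damage repair defect.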

[17] = at 5.0 µM (retest, dose inferred, filed as 0.5)
[18] = at 50.0 µM (retest, dose inferred, filed as 5.0)

Measured: growth inhibition

Clc1ccc(SC(/C=C/NNC2=NC(c3ccccc3)C(c3ccccc3)=NN2)c2ccccc2)cc1 (stereo not drawn)
inactive: [1]; at 1.2 µM 0% | [1]; at 3.7 µM 6% | [1]; at 11.0 µM 11% | [1]; at 33.0 µM 19% | [2]; at 1.2 µM 0% | [2]; at 3.7 µM -1% | [2]; at 11.0 µM -2% | [2]; at 33.0 µM -1% | [2]; at 100.0 µM 51% | [3]; at 1.2 µM 2% | [3]; at 3.7 µM 12% | [3]; at 11.0 µM 7% | [3]; at 33.0 µM 6% | [3]; at 100.0 µM 0% | [4]; at 1.2 µM -5% | [4]; at 3.7 µM 8% | [4]; at 11.0 µM -11% | [4]; at 33.0 µM 8% | [5]; at 1.2 µM 4% | [5]; at 3.7 µM 14% | [5]; [17] 48% | [5]; at 11.0 µM 14% | [5]; at 33.0 µM 47% | [5]; [18] 48% | [6]; at 1.2 µM -1% | [6]; at 3.7 µM 2% | [6]; [17] 0% | [6]; at 11.0 µM 2% | [6]; at 33.0 µM 8% | [6]; [18] 0% | [6]; at 50.0 µM 18.6% | [7]; at 1.2 µM 1% | [7]; at 3.7 µM 6% | [7]; at 11.0 µM 2% | [7]; at 33.0 µM 50% | [8]; [17] 31% | [8]; [18] 31% | [8]; at 50.0 µM 49.8% | [9]; at 1.2 µM -9% | [9]; at 3.7 µM 0% | [9]; at 11.0 µM -4% | [9]; at 33.0 µM 1% | [10]; [17] 7% | [10]; [18] 7% | [11]; at 1.2 µM -1% | [11]; at 3.7 µM -1% | [11]; [17] 5% | [11]; at 11.0 µM 0% | [11]; at 33.0 µM 37% | [11]; [18] 5% | [11]; at 50.0 µM 60.9% | [12]; at 1.2 µM 0% | [12]; at 3.7 µM 2% | [12]; at 11.0 µM 2% | [12]; at 33.0 µM 29% | [13]; at 1.2 µM -3% | [13]; at 3.7 µM 5% | [13]; at 11.0 µM -4% | [13]; at 33.0 µM 31% | [14]; at 1.2 µM 1% | [14]; at 3.7 µM 3% | [14]; at 11.0 µM 4% | [14]; at 33.0 µM 33% | [15]; [17] 0% | [15]; [18] 0% | [15]; at 50.0 µM 58.4% | [16]; at 1.2 µM 2% | [16]; at 3.7 µM 9% | [16]; at 11.0 µM 23% | [16]; at 33.0 µM 41%
active: [1]; at 100.0 µM 83% | [4]; at 100.0 µM 85% | [5]; at 50.0 µM 71.3% | [5]; at 100.0 µM 82% | [6]; at 100.0 µM 85% | [7]; at 100.0 µM 91% | [9]; at 100.0 µM 80% | [10]; at 50.0 µM 70% | [11]; at 100.0 µM 84% | [12]; at 100.0 µM 86% | [13]; at 100.0 µM 84% | [14]; at 100.0 µM 87% | [16]; at 100.0 µM 80%
